The results in this text go back to PubChem BioAssay.

A short description of experiment [1]: inhibitors of TNFa-induced NFkB p65 translocation, primary screen, imaging, HUVEC, MLSMR starter and 10KST1 sets (AID 438;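 active means inhibition above 20% together with a positive visual image hit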;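 further: compound added about 3h40 before a 20 min TNFalpha stimulation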;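 on inhibition: signal is the nuclear over cytoplasmic p65 intensity ratio per well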). The settings on record: HUVEC TNFa-induced p65 nuclear translocation; cell count: measured here: nuclei count (cytotoxicity indicator), at 2.08 µM; inhibition: at 2 µM, stronger effect = higher value, 0% TNFa-plus-vehicle, 100% no-TNFa wells.
A short description of experiment [2]: reduction of polyQ htt aggregates in cells – imaging, exon1htt(103Q)mCFP cells, high-content imaging, primary screen (AID 483;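 active means visual image review flags a hit and inhibition of aggregation exceeds 20%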;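 further: compound exposure lasted 3 days before fixation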;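 on nuclei count: percent of the per-plate median nuclei count of sample wells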). Particulars: exon1htt(103Q)mCFP cell line, aggregate imaging, at 2 µM; inhibition of aggregation: stronger effect = higher value; nuclei count: measured here: cell count, toxicity.
Experiment [3] is described as follows: Primary imaging screen for DUSP6 inhibitors that restore phospho-Erk in transfected HeLa cells, chemical complementation (AID 609;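 active means compounds giving at least 50% inhibition in the cell-based MKP-3 phosphatase rescue imaging test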;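 on inhibition: phospho-Erk level distribution per well compared with pooled transfected vehicle control wells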). Particulars: HeLa MKP-3 transfected, phospho-Erk imaging KS statistic, at 10 µM, cells stimulated with TPA for 15 min.
The target of experiment [4] is Dual specificity protein phosphatase 6 (Homo sapiens) (UniProt Q16828). Described as above. Particulars: HeLa MKP-3 transfected, phospho-Erk imaging KS statistic; at 10 µM; stronger effect = higher value; cells stimulated with TPA for 15 min.
Chain of Dual specificity protein phosphatase 6 (Homo sapiens) (Q16828 whole entry, looked up): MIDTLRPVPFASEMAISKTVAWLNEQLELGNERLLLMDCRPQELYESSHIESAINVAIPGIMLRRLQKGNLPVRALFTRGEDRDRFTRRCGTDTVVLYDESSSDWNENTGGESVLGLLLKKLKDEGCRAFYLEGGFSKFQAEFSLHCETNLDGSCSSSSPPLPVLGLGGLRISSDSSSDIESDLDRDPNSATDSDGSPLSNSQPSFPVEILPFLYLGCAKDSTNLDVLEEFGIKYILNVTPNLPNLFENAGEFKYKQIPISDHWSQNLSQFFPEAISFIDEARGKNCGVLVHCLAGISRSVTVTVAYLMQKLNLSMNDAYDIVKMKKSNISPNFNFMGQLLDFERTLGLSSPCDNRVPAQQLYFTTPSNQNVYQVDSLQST
In experiment [5] the target is Voltage-gated potassium channel subunit beta-2 (Rattus norvegicus) (UniProt P62483). The experiment can be described thus: inhibitors of rat Kvbeta2 reductase activity – biochemical, NADPH fluorescence, primary screen (AID 622;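 active means fluorescence slope higher than the sample average by over 3 SD, cut at about -0.22 in these data, passing the limit was not always enough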;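 further: slope of raw intensity against log time taken from 70 to 1610 s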). Particulars: recombinant KvBeta, 4-cyanobenzaldehyde reduction, at 10 µM, stronger effect = higher value.
Chain of Voltage-gated potassium channel subunit beta-2 (Rattus norvegicus) (P62483 whole entry, looked up): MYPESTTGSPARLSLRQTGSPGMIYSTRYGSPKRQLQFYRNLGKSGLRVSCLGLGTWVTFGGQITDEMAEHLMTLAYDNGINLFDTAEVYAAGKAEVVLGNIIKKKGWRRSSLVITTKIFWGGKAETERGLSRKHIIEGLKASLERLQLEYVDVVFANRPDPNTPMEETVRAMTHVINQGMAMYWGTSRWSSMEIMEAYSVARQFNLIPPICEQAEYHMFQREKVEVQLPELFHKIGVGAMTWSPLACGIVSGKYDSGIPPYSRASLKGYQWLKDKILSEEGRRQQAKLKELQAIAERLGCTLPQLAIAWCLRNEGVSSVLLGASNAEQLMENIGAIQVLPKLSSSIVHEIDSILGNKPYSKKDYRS
For experiment [6] the target is unchanged. The experiment can be described thus: enhancers of rat Kvbeta2 NADPH turnover – biochemical, NADPH fluorescence, primary screen (AID 623;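 active means NADPH fluorescence slope more negative than the mean of all samples by about 3 SD, 99.7% confidence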;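 further: fluorescence intensity change per second fitted from 20 to 320 s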). Particulars: Recombinant KvBeta, NADPH fluorescence decrease slope, 10 min; at 10 µM; stronger effect = lower value.
The target in experiment [7] is Alpha-2C adrenergic receptor (Homo sapiens) (UniProt P18825). The experiment can be described thus: compounds altering alpha2C-coupled GIRK flux – cell-based, HEK293 alpha2C/GIRK1/2, thallium flux, primary screen (AID 624;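 active means fluorescence slope after compound addition differing from the mean of all screened samples at 99.7% confidence, in either direction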;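 further: slope of fluorescence ratio to pre-addition baseline per second over 15 to 24 s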). The settings on record: thallium flux BTC fluorescence, at 10 µM, actives lie on both sides.
Chain of Alpha-2C adrenergic receptor (Homo sapiens) (P18825 whole entry, looked up): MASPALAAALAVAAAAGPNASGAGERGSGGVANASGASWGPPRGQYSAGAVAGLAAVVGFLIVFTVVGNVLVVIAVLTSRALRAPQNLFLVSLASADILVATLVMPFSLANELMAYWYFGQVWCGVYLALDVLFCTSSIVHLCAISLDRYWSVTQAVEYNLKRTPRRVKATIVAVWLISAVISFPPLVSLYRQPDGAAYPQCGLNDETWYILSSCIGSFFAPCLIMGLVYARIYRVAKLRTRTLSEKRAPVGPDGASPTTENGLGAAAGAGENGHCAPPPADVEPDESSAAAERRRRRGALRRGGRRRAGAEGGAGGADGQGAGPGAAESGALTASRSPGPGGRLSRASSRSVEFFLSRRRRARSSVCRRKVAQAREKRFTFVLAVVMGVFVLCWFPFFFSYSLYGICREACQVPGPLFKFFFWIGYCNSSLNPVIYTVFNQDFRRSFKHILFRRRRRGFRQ
Experiment [8] is described as follows: inhibitors of larval lipid processing in zebrafish, primary screen, whole organism, PED6 fluorescence, gall bladder and intestine (AID 686;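 active means a full or partial loss of lipid-probe fluorescence in the fish gall bladder, intestine or both, judged by eye; inactive means no fluorescence loss, or compound toxic to the fish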;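 further: larvae 5 to 7 days old with five fish per well; signal comes from phospholipase A2 cleavage of quenched PED6 carried via bile; overnight exposure to compound and PED6 before scoring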). Particulars: Zebrafish larvae PED6 lipid processing, fluorescence scoring; screened at 20 µM (by protocol).
Experiment [9] is described as follows: loss of swimming-algae plug formation – whole organism, Chlamydomonas reinhardtii, WT vs cilia-less mutant, absorbance, 96-well, primary screen (AID 463189).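 Further: 0% = wild type cc124 cells in DMSO and 100% = ciliumless bld1 mutant cells.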 Particulars: Chlamydomonas reinhardtii gravitaxis, OD600 absorbance, 2 days; at 10 µM; stronger effect = higher value.
The nature of experiment [10]: blockers of RIG-like receptor reporter activation – cell-based, Sendai virus stimulus, luciferase, 10K MLSCN set, TLR/RLR signaling modifier project, primary screen (AID 602276;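 active means inhibition at or above 50% at 10 µM; inactive means inhibition below 50%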;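 further: firefly luciferase from ISG56 promoter only with Renilla not read in this screen; 0% = Sendai virus plus DMSO and 100% = medium plus DMSO without virus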). Particulars: HEK293 RL24 IRF3 luciferase reporter, at 10 µM, stronger effect = higher value.
A short description of experiment [11]: TLR3 IRF3 reporter activation blockers – cell-based, poly I:C stimulus, luciferase, 10K MLSCN set, primary screen (AID 602277;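 active means inhibition of the reporter signal at or above 50%; inactive means inhibition below 50%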). Particulars: HEK293-TLR3 RL24 IRF3 luciferase reporter, at 10 µM, stronger effect = higher value. (A reporter such as luciferase makes a cellular process visible.)
A short description of experiment [12]: endothelial E-selectin expression blockers – imaging, HUVEC, immunofluorescence, MLSMR starter and 10KST1 sets, primary screen (AID 487;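 active means visually confirmed hit in the image check and inhibition above 20%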;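 on inhibition: signal is fraction of cell area covered by stained E-selectin grains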;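 on nuclei count: 100% = median nuclei count of all wells on the same plate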). The settings on record: HUVEC TNFalpha-induced E-selectin immunofluorescence imaging, at 2 µM; inhibition: stronger effect = higher value; nuclei count: measured here: cell number, toxicity.
Experiment [13] has as its target Muscarinic acetylcholine receptor M4 (Homo sapiens) (UniProt P08173). Put plainly: M4-linked GIRK flux change, two-sided – cell-based, HEK293 M4/GIRK, thallium flux, BTC-AM, M4 allosteric agonist project, primary screen (AID 625;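 active means fluorescence slope after compound addition differing from the mean of all tested samples at 99.7% confidence, mostly higher but some lower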;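 further: thallium influx through GIRK channels coupled to M4 in HEK293 cells with BTC-AM dye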). The settings on record: at 10 µM, actives lie on both sides.
[14] abbreviates: measured here: cell density z-score.
Where [15] appears, read: measured here: nuclear c-Myc green intensity z-score.
[16] abbreviates: measured here: nuclear pErk red intensity z-score, stronger effect = higher value.

Several values for one entry are separate records, joined by “and”; a condition that tells them apart may be missing. Identical values can stand only once. Activity calls are given as the source filed them.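 How the source made its calls, unless noted: active means inhibition at or above 50% relative to wild type and mutant plate controls; inactive means inhibition below 50%.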

Chain of Muscarinic acetylcholine receptor M4 (Homo sapiens) (P08173 whole entry, looked up): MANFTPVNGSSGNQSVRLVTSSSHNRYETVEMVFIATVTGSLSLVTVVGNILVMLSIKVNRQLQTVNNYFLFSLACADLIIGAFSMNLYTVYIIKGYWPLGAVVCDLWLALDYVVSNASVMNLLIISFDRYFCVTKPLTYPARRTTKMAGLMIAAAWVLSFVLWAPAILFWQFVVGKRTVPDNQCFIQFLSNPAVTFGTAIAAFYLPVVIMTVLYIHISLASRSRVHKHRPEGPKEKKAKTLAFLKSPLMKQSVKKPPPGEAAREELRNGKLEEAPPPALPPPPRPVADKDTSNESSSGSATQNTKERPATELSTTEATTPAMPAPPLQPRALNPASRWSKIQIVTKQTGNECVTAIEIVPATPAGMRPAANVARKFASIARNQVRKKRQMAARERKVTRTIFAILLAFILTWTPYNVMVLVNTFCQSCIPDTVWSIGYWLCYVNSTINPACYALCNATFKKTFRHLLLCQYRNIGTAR

Take `COc1cccc2c1C(=O)c1c(O)c3c(c(O)c1C2=O)C[C@@](O)(C(=O)CO)C[C@@H]3O[C@H]1C[C@H](N)[C@H](O)[C@H](C)O1`: the cell count in experiment [1] amounted to 564. The inhibition – broadly, the change of the read-out against control, counted positive when it falls – in experiment [1] is -15.3% (inactive); in experiment [4] it was 96.1% (active); in [9], 1.03% (inactive); in [10] it was -38.5% (inactive); in experiment [11], 101% (active). For the same compound, the inhibition of aggregation in experiment [2] was 23.4% (inactive). In experiment [2], the nuclei count is 2.5%. Also, the z-score in experiment [3] (setting [14]) was determined as 0.975; in experiment [3] (setting [15]), 6.47; in [3] (setting [16]), 3.82. For the same compound, the fluorescence slope in experiment [5] is -0.456 (inactive). Besides, the NADPH fluorescence slope in [6] is 2.3e-06 (inactive). Further, in experiment [7], the slope is 0.00828 (inactive). The compound was classed as inactive in [8].

Consider `CCOC(=O)C1=C(C)NC(C)=C(C(=O)OC)C1c1cccc(Cl)c1Cl` (stereo not drawn), for which the cell count in experiment [1] was determined as 723. Also, the inhibition is -6.4% (inactive) in experiment [1]; -52.9% (inactive) in [12]; 25.1% (inactive) in experiment [4]; 14.9% (inactive) and 24.6% (inactive) in experiment [9]; 3.98% (inactive) in experiment [10]; 6.81% (inactive) in [11]. The nuclei count in [12] amounted to 142%. Besides, the values for the z-score in [3] (setting [14]), in experiment [3] (setting [15]) and in experiment [3] (setting [16]) were 0.529, -0.8 and 1.2, respectively. Also, in [5], the fluorescence slope is -0.431 (inactive). Further, the NADPH fluorescence slope in experiment [6] was -6.6e-05 (inactive). In addition, the slope in experiment [7] was 0.00394 (inactive). Moreover, the outcome in [8] was inactive.

With `O=C(O)c1cc(=O)cc(C(=O)O)[nH]1`, the cell count in experiment [1] turned out to be 482. For the same compound, the inhibition in experiment [1] is 1.8% (inactive); in experiment [12] it was -58.7% (inactive); in experiment [9] it was 3.81% (inactive); in experiment [10] it was 13.7% (inactive); in [11] it was 20.1% (inactive). Moreover, in experiment [2], the inhibition of aggregation was 0.2% (inactive). The nuclei count in experiment [2] amounted to 98%; in experiment [12] it was 188%. Moreover, the fluorescence slope in experiment [5] is -0.603 (inactive); in experiment [13] it was 0.00559 (inactive). In addition, the NADPH fluorescence slope in [6] is -2e-06 (inactive).

For `CCn1nc(C(=O)O)c(=O)c2cc3c(cc21)OCO3`, the cell count in experiment [1] worked out at 692. Also, the inhibition in [1] was -0.9% (inactive); in experiment [12], -72.8% (inactive); in experiment [4], 1.48% (inactive); in experiment [9], -5.01% (inactive) and 17.9% (inactive); in experiment [10] it was 8.87% (inactive); in experiment [11] it was 30.3% (inactive). Besides, the nuclei count in [12] worked out at 125%. In addition, the values for the z-score in experiment [3] (setting [14]), in [3] (setting [15]) and in experiment [3] (setting [16]) were 0.431, 0.329 and -0.702, respectively. In experiment [5], the fluorescence slope was -0.476 (inactive). Also, the NADPH fluorescence slope in [6] is -5.5e-05 (inactive). In addition, the slope in experiment [7] is 0.00573 (inactive). Further, the outcome in [8] was inactive.

As to `CN1CCN(C2=Nc3ccccc3Oc3ccc(Cl)cc32)CC1`, in experiment [1], the cell count is 536. Also, the inhibition is -3.1% (inactive) in experiment [1]; -3.4% (inactive) in experiment [12]; 14.6% (inactive) in experiment [4]; 27.3% (inactive) and 39.2% (inactive) in experiment [9]; 13.8% (inactive) in [10]; 41.9% (inactive) in experiment [11]. Besides, the inhibition of aggregation in [2] was -4.5% (inactive). Further, the results for the nuclei count in experiment [2] and in [12] were 91.8% and 105%, respectively. Also, the z-score in experiment [3] (setting [14]) was -0.87; in experiment [3] (setting [15]), 0.672; in experiment [3] (setting [16]), -0.787. Also, in experiment [5], the fluorescence slope is -0.437 (inactive). The NADPH fluorescence slope in experiment [6] was -4.1e-05 (inactive). Besides, the outcome in experiment [8] was “inactive; toxic”.

As to `CC(C)Oc1ccc2c(=O)c(-c3ccccc3)coc2c1`, the cell count in experiment [1] was 646. Besides, the inhibition in experiment [1] is 2.7% (inactive); in [12] it was -33.4% (inactive); in experiment [4] it was 10.2% (inactive); in experiment [9] it was -9.11% (inactive); in experiment [10], -37.9% (inactive); in experiment [11], -186% (inactive). This compound also showed a nuclei count in experiment [12] of 124%. Besides, the z-score in experiment [3] (setting [14]) was -1.12; in experiment [3] (setting [15]), -0.535; in experiment [3] (setting [16]), 0.614. In [5], the fluorescence slope was -0.425 (inactive). For the same compound, the NADPH fluorescence slope in experiment [6] is -6.4e-05 (inactive). In addition, the slope in experiment [7] was 0.00497 (inactive). Further, the outcome in experiment [8] was inactive.
